Results from the supplement of paper PMC7366291.
Structures can show the parent of a compound that is named as a salt. ± gives the standard deviation or the standard deviation of the averaged measurements.

How the values were obtained:
Conditions in all cases: 25 µM; exposure: 24-48 hpf
[1] = test system: Danio rerio Tg(wt1b:EGFP) embryo, pronephros; assay: glomerular separation, fold change vs DMSO control; higher = glomeruli further apart (abnormal)
Procedure, shortened: (§1)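 Dechorionated Tg(wt1b:EGFP) zebrafish embryos were exposed to 25 μM compound in 0.5% DMSO, HEPES-buffered E3 with 0.003% PTU, from 24 to 48 hpf at 28.5°C. Pronephroi were imaged dorsally in agarose-filled 96-well plates (470 nm, 10 z-slices). On maximum projections, 16 reference points were set manually in Fiji and a macro computed distances and angles. Values more than 2 SD from the feature mean were excluded. Each feature is a fold change relative to the mean of same-day DMSO controls.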

[2] = test system: Danio rerio Tg(wt1b:EGFP) embryo, pronephros; assay: glomerular width (mean of left and right), fold change vs DMSO control; higher = wider glomerulus
Procedure, shortened: as §1

[3] = test system: Danio rerio Tg(wt1b:EGFP) embryo, pronephros; assay: fraction of imaged embryos annotated as normal kidney; higher = less nephrotoxic; extreme values may be limits of the assay
Procedure, shortened: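 The value given is the share of embryos in each treatment scored as having a normal kidney. To obtain it, dechorionated Tg(wt1b:EGFP) zebrafish embryos were treated from 24 to 48 hpf at 28.5°C with 25 μM compound in 0.5% DMSO, in 5 mM HEPES-buffered E3 with 0.003% PTU. Pronephroi were imaged by widefield fluorescence (470 nm, 10 z-slices), and every embryo was annotated by hand from maximum projections.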

[4] = test system: Danio rerio Tg(wt1b:EGFP) embryo, pronephros; assay: pronephric angle neck segment to proximal convoluted tubule (mean of left and right), fold change vs DMSO control; higher = larger pronephric angle
Procedure, shortened: as §1

Structure (SMILES) | glomerular separation [1] | glomerular width [2] | fraction of imaged embryos annotated as normal kidney [3] | pronephric angle neck segment [4]
CN(Cc1cnc2nc(N)nc(N)c2n1)c1ccc(C(=O)N[C@@H](CCC(=O)O)C(=O)O)cc1 (racemic) [Amethopterin (R,S)] | 1.29 ± 0.49 | 0.996 ± 0.022 | 0.75 | 1.03 ± 0.036
CCn1nc(C(=O)O)c(=O)c2cc3c(cc21)OCO3 [Cinoxacin] | 1.07 ± 0.43 | 0.979 ± 0.031 | 0.8 | 1.05 ± 0.1
CC(C(=O)O)c1ccc(-c2ccccc2)c(F)c1 (configuration not stated) [Flurbiprofen] | 5.61 ± 1.3 | 0.48 ± 0.02 | 0 | 1.96 ± 0.059
O=c1[nH]c(=O)n([C@H]2C[C@H](O)[C@@H](CO)O2)cc1F [Floxuridine] | 0.88 ± 0.33 | 0.972 ± 0.015 | 0.5 | 1.05 ± 0.016
CN(C)[C@@H]1C(O)=C(C(N)=O)C(=O)[C@@]2(O)C(O)=C3C(=O)c4c(O)ccc(Cl)c4[C@@](C)(O)[C@H]3C[C@@H]12 [Chlortetracycline hydrochloride] | 1.18 ± 0.35 | 1.04 ± 0.012 | 0.583 | 0.9692 ± 0.0065
CN(C)CC/C=C1/c2ccccc2COc2ccc(CC(=O)O)cc21 [Olopatadine hydrochloride] | 0.914 ± 0.34 | 0.97 ± 0.013 | 0.833 | 1.03 ± 0.025
COc1cc(C(=O)N2CCOCC2)cc(OC)c1OC [Trimetozine] | 1.03 ± 0.47 | 0.984 ± 0.065 | 0.917 | 1.01 ± 0.06
CN1CCN(C2=Nc3cc(Cl)ccc3Nc3ccccc32)CC1 [Clozapine] | 0.792 ± 0.2 | 1.05 ± 0.011 | 1 | 0.975 ± 0.058
CN1[C@@H]2CC[C@H]1C[C@@H](OC(c1ccccc1)c1ccccc1)C2 [Benztropine mesylate] | 0.821 ± 0.18 | 1 ± 0.025 | 0.833 | 1.04 ± 0.011
S=c1[nH]cnc2nc[nH]c12 [Mercaptopurine] | 0.832 ± 0.28 | 0.991 ± 0.088 | 0.75 | 0.992 ± 0.07
C[N+](C)(CCOc1ccccc1)Cc1ccccc1.O=C([O-])c1cc2ccccc2cc1O [Bephenium hydroxynaphthoate] | 2.05 ± 0.8 | 0.9959 ± 0.0015 | 0.583 | 1.17 ± 0.053
CC(C)(C)c1ccc(C(O)CCCN2CCC(C(O)(c3ccccc3)c3ccccc3)CC2)cc1 (configuration not stated) [Terfenadine] | 0.943 ± 0.3 | 1.023 ± 0.0083 | 0.583 | 1.02 ± 0.039
CN1CCC(=C2c3ccccc3Sc3ccccc32)CC1 [Pimethixene maleate] | 1.32 ± 0.41 | 1.01 ± 0.021 | 0.917 | 1.062 ± 0.0083
CCS(=O)(=O)CCn1c([N+](=O)[O-])cnc1C [Tinidazole] | 0.882 ± 0.35 | 1.04 ± 0.036 | 0.833 | 1.02 ± 0.037
Cc1onc(-c2c(Cl)cccc2Cl)c1C(=O)N[C@@H]1C(=O)N2[C@@H]1SC(C)(C)[C@@H]2C(=O)O [Dicloxacillin sodium salt hydrate] | 1.24 ± 0.43 | 1.009 ± 0.0084 | 0.818 | 0.998 ± 0.017
NC(=O)OCC(COC(N)=O)c1ccccc1 [Felbamate] | 0.918 ± 0.32 | 1.05 ± 0.031 | 0.833 | 1.01 ± 0.013
CO[C@@]1(NC(=O)C(C(=O)O)c2ccc(O)cc2)C(=O)N2C(C(=O)O)=C(CSc3nnnn3C)CO[C@@H]21 (some centres not stated) [Moxalactam disodium salt] | 0.871 ± 0.28 | 1.04 ± 0.014 | 0.917 | 0.984 ± 0.067
Nc1ccc(O)c(C(=O)O)c1 [Mesalamine] | 1.23 ± 0.36 | 0.956 ± 0.032 | 0.917 | 0.971 ± 0.018
Cc1c(O)cccc1C(=O)N[C@@H](CSc1ccccc1)[C@H](O)CN1C[C@H]2CCCC[C@H]2C[C@H]1C(=O)NC(C)(C)C [Nelfinavir mesylate] | 0.563 ± 0.13 | 1.05 ± 0.017 | 1 | 0.954 ± 0.03
Nc1nc2c(ncn2COCCO)c(=O)[nH]1 [Acyclovir] | 1.05 ± 0.49 | 1.06 ± 0.041 | 0.583 | 0.888 ± 0.022
COC(=O)N/N=C/c1c[n+]([O-])c2ccccc2[n+]1[O-] [Carbadox] | 1.17 ± 0.61 | 0.931 ± 0.063 | 0.833 | 1.13 ± 0.11
O=C1OCCN1/N=C/c1ccc([N+](=O)[O-])o1 [Furazolidone] | 0.83 ± 0.29 | 0.9957 ± 0.006 | 1 | 0.935 ± 0.054
Clc1ccc(Cn2c(CN3CCCC3)nc3ccccc32)cc1 [Clemizole hydrochloride] | 1.13 ± 0.35 | 1.03 ± 0.036 | 0.545 | 1.02 ± 0.08
N=C(N=C(N)N)N1CCOCC1 [Moroxidine hydrochloride] | 1.26 ± 0.44 | 1.07 ± 0.049 | 0.75 | 0.903 ± 0.039
CC1(C)OC(=O)NC1=O [Dimethadione] | 1.27 ± 0.36 | 0.89 ± 0.031 | 0.667 | 1.0483 ± 0.00042
Cc1ccc(-c2cc(C(F)(F)F)nn2-c2ccc(S(N)(=O)=O)cc2)cc1 [Celecoxib] | 0.968 ± 0.38 | 0.913 ± 0.059 | 0.833 | 1.06 ± 0.014
Cc1cnc(C(=O)O)c[n+]1[O-] [Acipimox] | 1.01 ± 0.23 | 1.015 ± 0.0095 | 1 | 0.94922 ± 0.00089
CCCNC(C)(C)COC(=O)c1ccccc1 [Meprylcaine hydrochloride] | 1.08 ± 0.26 | 0.936 ± 0.03 | 1 | 0.9842 ± 0.0035
